In the supplement of paper PMC11417369:
± gives the standard deviation of the averaged measurements. The full ranking holds about 25,000 sequences; the median of “ln(normalized median fluorescence intensity)” is about 10, and the highest 2% start at about 12. Many of the other results were omitted from the sample, so the highest values are more common in it than they were.

System: PfAP2-G AP2 domain (GST-tagged)
Assay: gcPBM binding intensity (ln(normalized median fluorescence intensity)); higher = stronger DNA binding
Summary of the method: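 In this array assay, P. falciparum DNA-binding domains with a GST tag, expressed in E. coli, were applied for 1 h to primer-extended double-stranded 36-bp intergenic genomic probes and negative controls on an Agilent 4 × 180k array. Bound protein was visualised with Alexa488 anti-GST antibody at 488 nm. Binding intensity is the highest Masliner-normalised natural-log median intensity across replicate spots of either probe orientation.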

**Q.** With “TAAATTATTTATAAAGCACACAAGAAAAAATAAAAT [CACACA_site2132]” as the sequence, how does the “gcPBM binding intensity (ln)” value read?
**A.** 10.2 ± 0.092

**Q.** Which “gcPBM binding intensity (ln)” value does the source give for “CTCATCCTTACATACACACACATATATATATATATA [CACACA_site103]” here?
**A.** 10.3 ± 0.41

**Q.** “TAAAAGAAATAATATACACACATATATAAAAATAAA [CACACA_site1329]” was tested. Which “gcPBM binding intensity (ln)” value did it give?
**A.** 9.87 ± 0.085

**Q.** How did the “gcPBM binding intensity (ln)” value turn out when “ATAATATGAAGAAGCACACTCAATTAAATACAGATA [CACACA_site4690]” was run?
**A.** 9.97 ± 0.071

**Q.** Which “gcPBM binding intensity (ln)” value does the source give for “AATTTTCATTTTAGAAGTACACACAAAAAATAAAAT [XGTACX_site4426]” here?
**A.** 11.7 ± 1.1

**Q.** How did the “gcPBM binding intensity (ln)” value turn out when “TAGTTCCTCAAAAATTTCCTTTGTCATTTTATTCAC [GTGCAC_negctrl_site20]” was run?
**A.** 10.17 ± 0.085

**Q.** “AAAAAATTCTGGTACTGTACACATTTTTTTAAATTT [XGTACX_site6904]” was tested. Which “gcPBM binding intensity (ln)” value did it give?
**A.** 11.7 ± 1

**Q.** With “GTTTTTTATAATTGTAGTACAAGAAGATATTTTTAT [XGTACX_site5443]” as the sequence, how does the “gcPBM binding intensity (ln)” value read?
**A.** 11.5 ± 0.86

**Q.** “CCGCCATTGTACCATCCACACACATATATATATGTA [CACACA_site8866]” was tested. Which “gcPBM binding intensity (ln)” value did it give?
**A.** 10.9 ± 0.45

**Q.** Which “gcPBM binding intensity (ln)” value does the source give for “ATGTATATATATATATGTACTAATTAGTAGTTTACG [XGTACX_site6272]” here?
**A.** 11.1 ± 0.71

**Q.** Which “gcPBM binding intensity (ln)” value does the source give for “TTTATTTTTCATTGGGGTACACAAGTTTATTTTATT [XGTACX_site4263]” here?
**A.** 11.7 ± 0.96

**Q.** How did the “gcPBM binding intensity (ln)” value turn out when “ATTATGTTAAAAAGGCGTACATGTTATAAGGTCCTA [XGTACX_site344]” was run?
**A.** 11.7 ± 1.2

**Q.** How did the “gcPBM binding intensity (ln)” value turn out when “TTTTATTTATATTATACACACAAGGAAAAAAAAAAA [CACACA_site7690]” was run?
**A.** 10.2 ± 0.26

**Q.** For “ATTTATATTACAAAAAGTACACACATAAATAAATAC [XGTACX_site1827]”, which “gcPBM binding intensity (ln)” value is on record?
**A.** 11.6 ± 0.92

**Q.** Which “gcPBM binding intensity (ln)” value does the source give for “TATTTTCAAAATGTTGTACACACAAAAAAAAAAAAA [CACACA_site8437]” here?
**A.** 11.5 ± 1.1

**Q.** How did the “gcPBM binding intensity (ln)” value turn out when “ATAATTAAATAAAAAAGTACACATACATCATAATGC [XGTACX_site7656]” was run?
**A.** 11.5 ± 0.87

**Q.** “ATTTTTTTACAAAAATGTACACATGAAATATGTAAT [XGTACX_site1372]” was tested. Which “gcPBM binding intensity (ln)” value did it give?
**A.** 11.3 ± 0.69

**Q.** Which “gcPBM binding intensity (ln)” value does the source give for “ACAGATATACATAAAAAAAAAATAATTTTACATATA [CACACA_negctrl_site929]” here?
**A.** 9.765 ± 0.049

**Q.** For “AAATATATATATATATATATATATATATATATATAT [CACACA_negctrl_site677]”, which “gcPBM binding intensity (ln)” value is on record?
**A.** 10 ± 1

**Q.** How did the “gcPBM binding intensity (ln)” value turn out when “ACGTTTTTGAGTAGTACACACACAATAAGGATGGAT [CACACA_site9044]” was run?
**A.** 11.5 ± 0.97

**Q.** How did the “gcPBM binding intensity (ln)” value turn out when “TGGAATAAAAAAAGGAGTACAATTAATTATTCTTAA [XGTACX_site8299]” was run?
**A.** 11.8 ± 1.3

**Q.** For “GCCCCCTAAAAAATTACACACGAAAAAAATGAATTT [CACACA_site9128]”, which “gcPBM binding intensity (ln)” value is on record?
**A.** 11.7 ± 1.2

**Q.** Which “gcPBM binding intensity (ln)” value does the source give for “TTATTAAATATGTACACACGTACATTTTATAAATGA [CACACA_site2387]” here?
**A.** 11.7 ± 1.1

**Q.** For “TAAAATATAAGACACACACACATATATTTATATATC [CACACA_site6248]”, which “gcPBM binding intensity (ln)” value is on record?
**A.** 9.96 ± 0.099

**Q.** How did the “gcPBM binding intensity (ln)” value turn out when “CATAAAAATGGATACACACACATAATATATATATAT [CACACA_site3619]” was run?
**A.** 10.2 ± 0.3

**Q.** How did the “gcPBM binding intensity (ln)” value turn out when “AATACATGAATATGTAGTACAGAAAAAAAAAATATA [XGTACX_site1945]” was run?
**A.** 11.7 ± 0.95

**Q.** “ATAAATAAAGGACACACACACACACTAGAAAAAAAA [CACACA_site5450]” was tested. Which “gcPBM binding intensity (ln)” value did it give?
**A.** 11.2 ± 0.92

**Q.** “ACAAAATTTACAAAATGTACAAAATTTACAAAATAT [XGTACX_site3542]” was tested. Which “gcPBM binding intensity (ln)” value did it give?
**A.** 10.8 ± 0.49

**Q.** “AAAATTAATGTTGGTTGTACAAAAATTAAATATGGT [XGTACX_site66]” was tested. Which “gcPBM binding intensity (ln)” value did it give?
**A.** 11.3 ± 0.75

**Q.** Which “gcPBM binding intensity (ln)” value does the source give for “AGATAAAATATATACACACACATAAATACGTACAAA [CACACA_site1086]” here?
**A.** 11.8 ± 1

**Q.** Which “gcPBM binding intensity (ln)” value does the source give for “TATTTATATAGGTATACACACATACAAATATGTAAA [CACACA_site7705]” here?
**A.** 10 ± 0.28

**Q.** How did the “gcPBM binding intensity (ln)” value turn out when “ATGTATATTTTTAAAAGTACAGAATTTTCATATGAA [XGTACX_site5754]” was run?
**A.** 11.3 ± 0.93

**Q.** “ATTATAACACCTCCCCCCCTTTTTTTATGAAGACCA [CACACA_negctrl_site1043]” was tested. Which “gcPBM binding intensity (ln)” value did it give?
**A.** 11.8 ± 0.86

**Q.** For “TATATTATATTTTTATGTACTTATTTATTTTGTTTC [XGTACX_site6145]”, which “gcPBM binding intensity (ln)” value is on record?
**A.** 11.3 ± 0.67

**Q.** For “ATTCTGAATGTTATGCGTACATATTAATCCTATTTA [XGTACX_site1216]”, which “gcPBM binding intensity (ln)” value is on record?
**A.** 11.5 ± 0.93

**Q.** “TAATTGTACGCCAATACACACAGAATTAAAATGTAG [CACACA_site4234]” was tested. Which “gcPBM binding intensity (ln)” value did it give?
**A.** 11.6 ± 1.1

**Q.** How did the “gcPBM binding intensity (ln)” value turn out when “TCAAATGTGTAATCTTGTACACATTAAAAGAAAAAA [XGTACX_site8822]” was run?
**A.** 11.2 ± 0.83

**Q.** “ATAAATTGTTCTTTTTGTGTAAACAGAATATTAAAA [CACACA_negctrl_site1022]” was tested. Which “gcPBM binding intensity (ln)” value did it give?
**A.** 10.1 ± 0.21

**Q.** With “GTTACATACCTATACACACACATATATAAATAAATA [CACACA_site6549]” as the sequence, how does the “gcPBM binding intensity (ln)” value read?
**A.** 10.2 ± 0.18

**Q.** “AAAACTATAATGAATAGTACATAAAAATGGATATAT [XGTACX_site6056]” was tested. Which “gcPBM binding intensity (ln)” value did it give?
**A.** 11 ± 0.5

**Q.** Which “gcPBM binding intensity (ln)” value does the source give for “TAATTGTACGCCAATACACACAGAATTAGAATGTAG [CACACA_site102]” here?
**A.** 11.8 ± 1.3

**Q.** With “AACGATATATGTACTACACACATTATGTCATCCTAT [CACACA_site2464]” as the sequence, how does the “gcPBM binding intensity (ln)” value read?
**A.** 11.5 ± 0.83

**Q.** Which “gcPBM binding intensity (ln)” value does the source give for “AATAAATTTAGACACACACACACATATAAATAAATA [CACACA_site6531]” here?
**A.** 10.1 ± 0.13

**Q.** How did the “gcPBM binding intensity (ln)” value turn out when “CTATTAATGTACTCTACACACATATAAGAGGACATT [CACACA_site471]” was run?
**A.** 11.6 ± 0.86

**Q.** For “TTTACACGTACGTGTACACACAAAAATATGTTTTTA [CACACA_site995]”, which “gcPBM binding intensity (ln)” value is on record?
**A.** 11.6 ± 0.89

**Q.** For “AACAGACATAGACACACACACATATATTTATTTATA [CACACA_site7571]”, which “gcPBM binding intensity (ln)” value is on record?
**A.** 10.11 ± 0.085

**Q.** With “GAATTAAAATAATACGTACACACATGTATAATACAT [CACACA_site1004]” as the sequence, how does the “gcPBM binding intensity (ln)” value read?
**A.** 11.7 ± 1.2

**Q.** With “CATATTTTGAACTTCACACATATATATATATATATA [CACACA_site4228]” as the sequence, how does the “gcPBM binding intensity (ln)” value read?
**A.** 10.3 ± 0.54

**Q.** Which “gcPBM binding intensity (ln)” value does the source give for “CACAAATATACAAATACACACAAATATACACATATA [CACACA_site7176]” here?
**A.** 10.2 ± 0.085

**Q.** “ATAAAATAAAAGTGTACACAAGAAAATATGTTATGT [CACACA_site6033]” was tested. Which “gcPBM binding intensity (ln)” value did it give?
**A.** 11.6 ± 0.79

**Q.** “TTATGTTCTTTAAAACCACACACCCCCCAACCCCCC [CACACA_site8742]” was tested. Which “gcPBM binding intensity (ln)” value did it give?
**A.** 11.6 ± 0.87

**Q.** For “TTAAAAAAAAAAAAAAGTACACACTTATAAAATATT [XGTACX_site1630]”, which “gcPBM binding intensity (ln)” value is on record?
**A.** 11.6 ± 0.91

**Q.** Which “gcPBM binding intensity (ln)” value does the source give for “TTTTTTTTTTCTTTTTTTTATTATATTAACGGAATT [GTGCAC_negctrl_site104]” here?
**A.** 9.82 ± 0.17

**Q.** “AAAAAAGAAACAAACACACATACATACAAACAAACA [CACACA_site142]” was tested. Which “gcPBM binding intensity (ln)” value did it give?
**A.** 10.3 ± 0.28

**Q.** Which “gcPBM binding intensity (ln)” value does the source give for “TAATAATATATTTGTAGTACACAATTTTTTATAACT [XGTACX_site3951]” here?
**A.** 11.6 ± 0.89

**Q.** How did the “gcPBM binding intensity (ln)” value turn out when “AATACAGATAATACAACACACAAGTAATATAAACCT [CACACA_site5900]” was run?
**A.** 9.975 ± 0.021
